About 8,800 targets were measured; listed, in parts, are those with a hit and a random draw of the rest. About 0.5% of all pairs of compound and target were hits.
Tests used:
Experiment in all cases: log2 fold change, soluble protein after heating vs DMSO (PISA); higher = thermal stabilisation; K562 lysate, 10 uM; active = over 0.2 and 3.5 SD of the protein, either way, in both replicates (recomputed)
[1] = compound: CS(=O)(=O)CCNCc1ccc(-c2ccc3ncnc(Nc4ccc(OCc5cccc(F)c5)c(Cl)c4)c3c2)o1 [lapatinib]
In short: (§1)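 K562 pellets were dounce-homogenised in PBS pH 7.4 containing 1 mM MgCl2, and the crude extract, at 1 mg/mL protein, was exposed to 10 μM compound for 30 min. Aliquots were heated for 3 min across 48°C-58°C, pooled, brought to 0.5% NP-40 at 4°C and spun at 21,000xg for 90 min, with the supernatant taken as soluble protein. TMTpro 16plex LC-MS/MS with equalised channel sums quantified that protein. Values are log-two fold changes in thermal stability relative to solvent controls, taken from duplicates.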

[2] = compound: CS(=O)(=O)N1CCN(Cc2cc3nc(-c4cccc5[nH]ncc45)nc(N4CCOCC4)c3s2)CC1 [pictilisib]
In short: as §1

[3] = compound: C[C@@H](Oc1cc(-c2cnn(C3CCNCC3)c2)cnc1N)c1c(Cl)ccc(F)c1Cl [crizotinib]
In short: as §1

[4] = compound: C[C@H](C1=CC=C(C=C1)C(=O)NC2=C3C=CNC3=NC=C2)N
In short: as §1

[5] = compound: C[C@H](Nc1ncnc2nc[nH]c12)c1cc2cccc(Cl)c2c(=O)n1-c1ccccc1 [duvelisib]
In short: as §1

[6] = compound: Cc1cc(Nc2cc(CN3CCOCC3)c3nc(C)c(Cc4ccc(Cl)cc4F)n3n2)n[nH]1 [gandotinib]
In short: as §1

[7] = compound: Cc1cc(Nc2cc(N3CCN(C)CC3)nc(Sc3ccc(NC(=O)C4CC4)cc3)n2)n[nH]1 [tozasertib]
In short: as §1

[8] = compound: Cc1ccc(-n2nc(C(C)(C)C)cc2NC(=O)Nc2ccc(OCCN3CCOCC3)c3ccccc23)cc1 [doramapimod]
In short: as §1

[9] = compound: Cc1ccc(NC(=O)c2ccc(CN3CC[C@H](N(C)C)C3)c(C(F)(F)F)c2)cc1Nc1nccc(-c2cncnc2)n1 [bafetinib]
In short: as §1

[10] = compound: Cc1cccc(CC(=O)N2CCc3c2ccc(-c2cn(C)c4ncnc(N)c24)c3F)n1
In short: as §1

[11] = compound: Cc1cn(-c2cc(NC(=O)c3ccc(C)c(Nc4nccc(-c5cccnc5)n4)c3)cc(C(F)(F)F)c2)cn1 [nilotinib]
In short: as §1

[12] = compound: Cc1nc(Nc2n[nH]c3c2CN(C(=O)N[C@H](CN(C)C)c2ccccc2)C3(C)C)c2sccc2n1
In short: as §1

[13] = compound: Cc1nc(Nc2ncc(C(=O)Nc3c(C)cccc3Cl)s2)cc(N2CCN(CCO)CC2)n1 [dasatinib]
In short: as §1

[14] = compound: Cc1ncc(-c2ccnc(Nc3ccc(S(C)(=O)=O)cc3)n2)n1C(C)C
In short: as §1

[15] = compound: Cn1cc(-c2ccc3c(c2)CCN3C(=O)Cc2cccc(C(F)(F)F)c2)c2c(N)ncnc21
In short: as §1

[16] = compound: Cn1cc(CNCC2CCN(c3ncc(C(=O)NO)cn3)CC2)c2ccccc21 [quisinostat]
In short: as §1

[17] = compound: Cn1cncc1[C@@](N)(c1ccc(Cl)cc1)c1ccc2c(c1)c(-c1cccc(Cl)c1)cc(=O)n2C [tipifarnib]
In short: as §1

[18] = compound: NC(=O)Nc1cc(-c2cccc(F)c2)sc1C(=O)N[C@H]1CCCNC1
In short: as §1

[19] = compound: NC(=O)c1cnc(N[C@@H]2CCCC[C@@H]2N)nc1Nc1cccc(-n2nccn2)c1
In short: as §1

[20] = compound: NC1(c2ccc(-c3nc4ccn5c(=O)[nH]nc5c4cc3-c3ccccc3)cc2)CCC1
In short: as §1

Measured: log2 fold change

UTP3 (UniProt Q9NQZ2)
Chain of UniProt Q9NQZ2 (Q9NQZ2 whole entry, looked up): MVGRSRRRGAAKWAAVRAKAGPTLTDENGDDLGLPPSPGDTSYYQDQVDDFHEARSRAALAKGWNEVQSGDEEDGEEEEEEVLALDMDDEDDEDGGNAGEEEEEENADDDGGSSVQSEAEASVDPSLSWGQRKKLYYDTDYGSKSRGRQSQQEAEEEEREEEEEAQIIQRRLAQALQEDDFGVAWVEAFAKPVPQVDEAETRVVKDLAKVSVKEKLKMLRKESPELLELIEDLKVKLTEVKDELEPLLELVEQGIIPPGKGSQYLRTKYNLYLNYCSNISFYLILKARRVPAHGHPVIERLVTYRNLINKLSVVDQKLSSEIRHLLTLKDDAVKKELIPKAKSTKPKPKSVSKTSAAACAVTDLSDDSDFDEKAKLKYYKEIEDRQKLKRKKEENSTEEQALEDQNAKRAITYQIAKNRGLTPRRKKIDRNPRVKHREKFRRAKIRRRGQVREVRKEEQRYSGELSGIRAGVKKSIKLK
inactive: [1] 0.002 | [2] -0.031 | [3] -0.094 | [4] -0.008 | [5] 0.031 | [6] -0.007 | [7] -0.027 | [8] 0.066 | [9] -0.061 | [10] 0.029 | [11] -0.106 | [12] 0.008 | [13] -0.048 | [14] -0.054 | [15] -0.023 | [16] 0.014 | [17] 0.051 | [18] 0.065 | [19] 0.002 | [20] 0

VPS4A (UniProt Q9UN37)
Chain of UniProt Q9UN37 (Q9UN37 whole entry, looked up): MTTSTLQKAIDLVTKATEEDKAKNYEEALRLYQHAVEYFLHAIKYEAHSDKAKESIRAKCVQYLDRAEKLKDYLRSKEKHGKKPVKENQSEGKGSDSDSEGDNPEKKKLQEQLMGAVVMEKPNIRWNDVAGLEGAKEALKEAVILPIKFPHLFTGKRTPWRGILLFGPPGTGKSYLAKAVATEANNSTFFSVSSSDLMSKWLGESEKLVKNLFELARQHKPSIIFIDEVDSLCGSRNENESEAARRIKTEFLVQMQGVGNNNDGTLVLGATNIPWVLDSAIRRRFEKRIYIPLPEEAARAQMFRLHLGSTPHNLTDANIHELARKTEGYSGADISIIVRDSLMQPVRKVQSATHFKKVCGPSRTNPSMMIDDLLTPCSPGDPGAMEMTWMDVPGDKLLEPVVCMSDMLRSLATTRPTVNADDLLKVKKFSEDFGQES
inactive: [1] 0.003 | [2] -0.034 | [3] -0.034 | [4] -0.042 | [5] -0.012 | [6] -0.066 | [7] 0.007 | [8] 0.038 | [9] 0.004 | [10] 0.056 | [11] -0.011 | [12] 0.008 | [13] -0.075 | [14] 0.002 | [15] 0.056 | [16] -0.027 | [17] 0.023 | [18] 0.019 | [19] 0.004 | [20] -0.011

ZNHIT6 (UniProt Q9NWK9)
Chain of UniProt Q9NWK9 (Q9NWK9 whole entry, looked up): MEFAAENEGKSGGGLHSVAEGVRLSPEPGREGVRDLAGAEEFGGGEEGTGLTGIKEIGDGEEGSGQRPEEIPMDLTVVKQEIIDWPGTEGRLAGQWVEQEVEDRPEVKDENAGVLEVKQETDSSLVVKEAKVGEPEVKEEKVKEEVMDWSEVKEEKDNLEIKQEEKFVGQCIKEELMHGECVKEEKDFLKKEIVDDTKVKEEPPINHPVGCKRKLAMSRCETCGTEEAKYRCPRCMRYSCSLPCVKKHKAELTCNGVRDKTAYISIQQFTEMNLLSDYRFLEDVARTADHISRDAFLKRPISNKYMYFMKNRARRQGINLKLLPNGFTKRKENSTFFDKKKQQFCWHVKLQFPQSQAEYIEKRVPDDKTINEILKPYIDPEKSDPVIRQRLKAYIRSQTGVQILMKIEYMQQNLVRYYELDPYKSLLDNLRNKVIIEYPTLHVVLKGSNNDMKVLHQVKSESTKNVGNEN
inactive: [1] 0.042 | [2] 0.006 | [3] -0.006 | [4] 0.061 | [5] -0.002 | [6] 0.008 | [7] -0.029 | [8] -0.024 | [9] -0.026 | [10] -0.004 | [11] -0.023 | [12] 0 | [13] -0.037 | [14] -0.005 | [15] 0.004 | [16] -0.04 | [17] 0.014 | [18] 0.087 | [19] 0.028 | [20] -0.022

VPS35L (UniProt Q7Z3J2)
Chain of UniProt Q7Z3J2 (Q7Z3J2 whole entry, looked up): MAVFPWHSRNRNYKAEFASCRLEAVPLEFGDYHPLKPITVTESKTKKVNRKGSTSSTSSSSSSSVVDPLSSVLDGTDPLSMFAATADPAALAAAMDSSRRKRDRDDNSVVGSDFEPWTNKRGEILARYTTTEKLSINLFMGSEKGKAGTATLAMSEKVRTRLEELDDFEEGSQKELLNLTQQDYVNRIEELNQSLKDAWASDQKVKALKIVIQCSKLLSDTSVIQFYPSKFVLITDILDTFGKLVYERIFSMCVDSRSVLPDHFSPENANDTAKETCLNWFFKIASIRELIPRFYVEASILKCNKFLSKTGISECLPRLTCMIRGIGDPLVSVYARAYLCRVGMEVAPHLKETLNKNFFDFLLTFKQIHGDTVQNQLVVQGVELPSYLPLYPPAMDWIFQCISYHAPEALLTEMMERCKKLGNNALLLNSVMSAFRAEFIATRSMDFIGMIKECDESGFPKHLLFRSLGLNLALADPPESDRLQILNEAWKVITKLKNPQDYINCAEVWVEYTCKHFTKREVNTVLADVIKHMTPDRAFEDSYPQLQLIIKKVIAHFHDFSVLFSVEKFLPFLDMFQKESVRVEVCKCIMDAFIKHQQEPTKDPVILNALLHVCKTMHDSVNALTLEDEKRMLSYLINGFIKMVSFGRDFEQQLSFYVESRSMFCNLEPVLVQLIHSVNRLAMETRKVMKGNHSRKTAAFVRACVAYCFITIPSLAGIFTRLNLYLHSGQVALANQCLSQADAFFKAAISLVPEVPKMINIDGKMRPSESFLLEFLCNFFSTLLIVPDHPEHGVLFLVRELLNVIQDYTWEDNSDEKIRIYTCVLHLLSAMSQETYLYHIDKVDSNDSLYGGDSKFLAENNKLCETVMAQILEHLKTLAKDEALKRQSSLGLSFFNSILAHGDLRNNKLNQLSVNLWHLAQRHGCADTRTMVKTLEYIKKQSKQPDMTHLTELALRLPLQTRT
inactive: [1] -0.016 | [2] -0.003 | [3] -0.028 | [4] -0.025 | [5] 0.02 | [6] -0.029 | [7] 0.026 | [8] 0.02 | [9] -0.052 | [10] 0.065 | [11] -0.019 | [12] -0.006 | [13] -0.088 | [14] 0.022 | [15] 0.008 | [16] -0.046 | [17] 0.03 | [18] 0.043 | [19] 0.001 | [20] -0.044

ZMYM1 (UniProt Q5SVZ6)
Chain of UniProt Q5SVZ6 (Q5SVZ6 whole entry, looked up): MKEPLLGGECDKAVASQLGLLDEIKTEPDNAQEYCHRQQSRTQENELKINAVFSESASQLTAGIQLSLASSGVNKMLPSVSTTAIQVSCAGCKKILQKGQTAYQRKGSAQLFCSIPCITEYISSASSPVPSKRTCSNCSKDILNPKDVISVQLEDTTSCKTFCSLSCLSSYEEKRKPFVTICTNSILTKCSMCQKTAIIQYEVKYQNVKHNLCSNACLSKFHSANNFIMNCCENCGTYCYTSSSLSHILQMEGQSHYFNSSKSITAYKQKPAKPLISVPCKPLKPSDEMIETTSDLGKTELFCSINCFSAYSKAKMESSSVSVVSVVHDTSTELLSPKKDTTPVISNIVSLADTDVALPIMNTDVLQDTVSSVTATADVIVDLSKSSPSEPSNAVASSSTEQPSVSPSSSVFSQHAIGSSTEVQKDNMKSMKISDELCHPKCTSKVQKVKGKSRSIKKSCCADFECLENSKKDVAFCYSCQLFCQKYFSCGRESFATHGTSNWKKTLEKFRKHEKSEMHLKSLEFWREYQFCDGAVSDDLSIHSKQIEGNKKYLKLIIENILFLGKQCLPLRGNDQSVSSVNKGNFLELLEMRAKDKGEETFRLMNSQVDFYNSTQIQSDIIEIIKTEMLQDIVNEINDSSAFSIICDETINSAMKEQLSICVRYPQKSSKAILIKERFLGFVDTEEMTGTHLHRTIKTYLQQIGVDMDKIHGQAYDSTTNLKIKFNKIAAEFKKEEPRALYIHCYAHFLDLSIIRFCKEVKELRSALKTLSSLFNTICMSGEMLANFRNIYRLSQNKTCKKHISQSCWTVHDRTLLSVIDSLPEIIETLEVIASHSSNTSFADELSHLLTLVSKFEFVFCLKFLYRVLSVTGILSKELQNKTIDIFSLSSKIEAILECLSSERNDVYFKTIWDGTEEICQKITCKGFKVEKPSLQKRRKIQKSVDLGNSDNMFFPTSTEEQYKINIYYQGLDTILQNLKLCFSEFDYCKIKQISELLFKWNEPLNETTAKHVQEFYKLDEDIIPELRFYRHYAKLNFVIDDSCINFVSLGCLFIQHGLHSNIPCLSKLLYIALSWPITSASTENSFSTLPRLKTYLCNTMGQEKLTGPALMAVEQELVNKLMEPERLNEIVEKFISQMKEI
active: [4] -0.25 | [10] 0.284
inactive: [1] 0.101 | [2] -0.037 | [3] -0.008 | [5] -0.04 | [6] 0.226 | [7] -0.021 | [8] 0 | [9] -0.097 | [11] 0.023 | [12] -0.036 | [13] 0.006 | [14] -0.019 | [15] 0.007 | [16] -0.08 | [17] -0.012 | [18] 0.03 | [19] 0.003 | [20] 0.028

WDR6 (UniProt Q9NNW5)
Chain of UniProt Q9NNW5 (Q9NNW5 whole entry, looked up): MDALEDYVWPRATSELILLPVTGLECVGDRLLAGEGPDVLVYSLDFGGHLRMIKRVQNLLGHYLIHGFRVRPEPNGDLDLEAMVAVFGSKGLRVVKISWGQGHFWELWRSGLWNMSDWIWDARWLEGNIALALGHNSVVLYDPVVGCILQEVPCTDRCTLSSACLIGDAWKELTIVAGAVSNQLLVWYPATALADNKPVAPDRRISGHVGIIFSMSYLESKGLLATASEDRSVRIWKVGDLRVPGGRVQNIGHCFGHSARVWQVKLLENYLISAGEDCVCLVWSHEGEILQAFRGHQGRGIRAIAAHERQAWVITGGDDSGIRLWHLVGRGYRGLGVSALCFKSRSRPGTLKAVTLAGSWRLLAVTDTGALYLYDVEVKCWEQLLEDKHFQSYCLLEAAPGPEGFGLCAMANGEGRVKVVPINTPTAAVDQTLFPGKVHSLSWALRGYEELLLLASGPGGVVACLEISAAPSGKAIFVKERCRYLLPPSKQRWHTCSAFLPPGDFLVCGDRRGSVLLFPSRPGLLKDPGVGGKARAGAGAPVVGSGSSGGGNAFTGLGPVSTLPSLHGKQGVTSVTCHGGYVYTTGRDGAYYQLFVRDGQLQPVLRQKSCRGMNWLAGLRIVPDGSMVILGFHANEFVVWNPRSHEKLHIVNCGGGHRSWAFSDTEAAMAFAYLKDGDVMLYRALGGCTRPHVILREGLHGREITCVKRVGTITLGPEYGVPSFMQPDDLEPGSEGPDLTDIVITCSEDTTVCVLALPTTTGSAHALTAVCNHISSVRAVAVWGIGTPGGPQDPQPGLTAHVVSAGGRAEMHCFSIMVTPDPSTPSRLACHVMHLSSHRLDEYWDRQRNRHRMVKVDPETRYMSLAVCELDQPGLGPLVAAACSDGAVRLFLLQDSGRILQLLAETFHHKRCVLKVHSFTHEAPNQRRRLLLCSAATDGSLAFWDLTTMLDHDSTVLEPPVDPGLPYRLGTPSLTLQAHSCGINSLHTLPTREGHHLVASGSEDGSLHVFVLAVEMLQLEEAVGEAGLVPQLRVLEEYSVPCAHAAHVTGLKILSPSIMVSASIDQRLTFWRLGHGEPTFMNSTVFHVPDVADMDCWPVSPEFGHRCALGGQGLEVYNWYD
inactive: [1] -0.023 | [2] -0.03 | [3] -0.049 | [4] -0.05 | [5] -0.005 | [6] -0.007 | [7] -0.013 | [8] -0.007 | [9] -0.022 | [10] 0.024 | [11] -0.017 | [12] 0.002 | [13] -0.018 | [14] -0.003 | [15] 0.026 | [16] -0.075 | [17] 0.036 | [18] 0.033 | [19] 0.006 | [20] -0.032

USP48 (UniProt Q86UV5)
active: [4] -0.577
inactive: [1] -0.05 | [2] 0.037 | [3] 0.13 | [5] -0.022 | [6] 0.068 | [7] 0.035 | [8] -0.181 | [9] -0.134 | [10] 0.182 | [11] -0.016 | [12] -0.045 | [13] -0.016 | [14] -0.032 | [15] 0.005 | [16] 0.19 | [17] 0.033 | [18] -0.077 | [19] 0.005 | [20] -0.012

YRDC (UniProt Q86U90)
Chain of UniProt Q86U90 (Q86U90 whole entry, looked up): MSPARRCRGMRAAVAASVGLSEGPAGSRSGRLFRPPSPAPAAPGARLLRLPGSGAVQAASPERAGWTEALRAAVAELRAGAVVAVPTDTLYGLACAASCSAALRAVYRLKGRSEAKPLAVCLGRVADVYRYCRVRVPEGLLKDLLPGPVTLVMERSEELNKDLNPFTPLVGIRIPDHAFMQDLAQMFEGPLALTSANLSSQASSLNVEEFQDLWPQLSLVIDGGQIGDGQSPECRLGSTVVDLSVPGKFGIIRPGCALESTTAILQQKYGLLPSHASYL
inactive: [1] -0.028 | [2] -0.038 | [3] -0.047 | [4] -0.039 | [5] 0.018 | [6] 0.055 | [7] 0.027 | [8] 0.035 | [9] 0.022 | [10] 0.01 | [11] 0 | [12] 0.021 | [13] 0.022 | [14] 0.018 | [15] -0.019 | [16] -0.019 | [17] 0.008 | [18] -0.004 | [19] 0.01 | [20] -0.003
